PubChem BioAssay (EPA / NIEHS)
Records with an inconclusive call do not appear. Active and inactive are the calls of the source. How the source made its calls: active means hit-call score of the fitted dose curve at least 0.9, where 1 is the maximum; inconclusive means response in the unintended direction; inactive means score below 0.9.

biological target: Collagenase 3 (Homo sapiens) (UniProt P45452); assay: NVS_ENZ_hMMP13: NovaScreen (NVS) Enzymatic Assay for human Matrix Metalloproteinase-13 (MMP13) (AID 2283182)
Summary of the method: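 Recombinant MMP13 cleaving fluorescent substrate, cell-free, measured 1 h after dosing. Primary duplicate screen at 25 uM; actives tested in concentration-response up to 50 uM; loss of signal relative to DMSO.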

Question: How did the AC50 turn out when `CCOC(=O)C(C)OC(=O)c1cc(Oc2ccc(C(F)(F)F)cc2Cl)ccc1[N+](=O)[O-]` (configuration not stated) was run?
Answer: 15.3 µM (active)

Question: With `Clc1nc(Cl)nc(Nc2ccccc2Cl)n1` as the compound, how does the outcome read?
Answer: inactive

Question: With `CN=C=S` as the compound, how does the outcome read?
Answer: inactive

Question: Which AC50 does the source give for `CC1(C)C(C=C(Cl)Cl)C1C(=O)OC(C#N)c1cccc(Oc2ccccc2)c1` (configuration not stated) here?
Answer: 11.8 µM (active)

Question: How did the outcome turn out when `Cc1c(COC(=O)[C@@H]2[C@H](/C=C(\Cl)C(F)(F)F)C2(C)C)cccc1-c1ccccc1` was run?
Answer: inactive

biological target: human Matrix Metalloproteinase-7 (MMP7), MMP7 (gene 4316) (UniProt P09237); assay: NVS_ENZ_hMMP7: NovaScreen (NVS) Enzymatic Assay for human Matrix Metalloproteinase-7 (MMP7) (AID 2283183)
Summary of the method: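 Cell-free fluorescence enzymatic assay read 1 h after compound addition, activity loss analyzed against DMSO. Primary duplicate testing at 25 uM; compounds meeting threshold rerun in singleton concentration-response up to 50 uM.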

Sequence of human Matrix Metalloproteinase-7 (MMP7), MMP7 (gene 4316) (P09237 whole entry, looked up): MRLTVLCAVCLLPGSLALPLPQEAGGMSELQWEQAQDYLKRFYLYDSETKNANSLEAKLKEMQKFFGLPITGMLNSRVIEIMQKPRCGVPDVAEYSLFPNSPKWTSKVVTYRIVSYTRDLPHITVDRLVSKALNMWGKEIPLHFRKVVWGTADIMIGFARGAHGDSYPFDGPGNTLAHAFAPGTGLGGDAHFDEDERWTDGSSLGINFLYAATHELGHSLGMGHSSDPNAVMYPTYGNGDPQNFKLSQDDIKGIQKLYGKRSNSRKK

Question: `CC(C)=CC1C(C(=O)OCc2coc(Cc3ccccc3)c2)C1(C)C` (configuration not stated) was tested. Which AC50 did it give?
Answer: 6.48 µM (active)

Question: How did the outcome turn out when `COC(=O)c1c(C(F)F)nc(C(F)(F)F)c(C2=NCCS2)c1CC(C)C` was run?
Answer: inactive

Question: For `Clc1nc(Cl)nc(Nc2ccccc2Cl)n1`, which AC50 is on record?
Answer: 7.57 µM (active)

Question: With `N#CN=C1SCCN1Cc1ccc(Cl)nc1` as the compound, how does the outcome read?
Answer: inactive

Question: With `CCN(CC)c1nc(C)cc(OP(=S)(OC)OC)n1` as the compound, how does the outcome read?
Answer: inactive

biological target: human Matrix Metalloproteinase-2 (MMP2), MMP2 (gene 4313) (UniProt P08253); assay: NVS_ENZ_hMMP2: NovaScreen (NVS) Enzymatic Assay for human Matrix Metalloproteinase-2 (MMP2) (AID 2283184)
Summary of the method: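 Cell-free recombinant MMP2 activity with a fluorescent substrate, read 1 h after dosing. Primary screen in duplicate at 25 uM; actives then run in concentration series; loss of signal fitted versus DMSO.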

Sequence of human Matrix Metalloproteinase-2 (MMP2), MMP2 (gene 4313) (P08253 whole entry, looked up): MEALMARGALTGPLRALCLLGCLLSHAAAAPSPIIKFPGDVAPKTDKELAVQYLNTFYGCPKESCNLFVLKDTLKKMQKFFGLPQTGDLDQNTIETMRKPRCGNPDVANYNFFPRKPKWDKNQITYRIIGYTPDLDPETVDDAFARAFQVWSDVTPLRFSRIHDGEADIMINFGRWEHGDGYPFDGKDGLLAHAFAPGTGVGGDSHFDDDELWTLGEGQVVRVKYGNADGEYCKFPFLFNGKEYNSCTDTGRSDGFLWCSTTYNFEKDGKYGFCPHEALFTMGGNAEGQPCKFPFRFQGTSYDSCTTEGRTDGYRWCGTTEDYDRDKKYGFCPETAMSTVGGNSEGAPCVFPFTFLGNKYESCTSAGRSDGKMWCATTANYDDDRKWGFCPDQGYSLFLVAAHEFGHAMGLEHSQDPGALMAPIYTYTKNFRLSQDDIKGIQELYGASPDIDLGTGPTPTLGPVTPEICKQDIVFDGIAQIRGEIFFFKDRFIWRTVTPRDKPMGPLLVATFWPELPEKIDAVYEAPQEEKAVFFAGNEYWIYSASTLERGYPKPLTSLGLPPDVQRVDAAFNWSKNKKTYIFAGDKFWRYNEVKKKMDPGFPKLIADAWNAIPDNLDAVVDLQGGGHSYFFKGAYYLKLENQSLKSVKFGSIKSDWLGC

Question: With `CCOC(=O)C(C)OC(=O)c1cc(Oc2ccc(C(F)(F)F)cc2Cl)ccc1[N+](=O)[O-]` (configuration not stated) as the compound, how does the outcome read?
Answer: inactive

Question: For `CC(C)=CC1C(C(=O)OCc2coc(Cc3ccccc3)c2)C1(C)C` (configuration not stated), which outcome is on record?
Answer: inactive

Question: How did the AC50 turn out when `COC(=O)N(C(=O)N1CO[C@@]2(C(=O)OC)Cc3cc(Cl)ccc3C2=N1)c1ccc(OC(F)(F)F)cc1` was run?
Answer: 9.53 µM (active)

Question: Which AC50 does the source give for `CC1(C)C(C=C(Cl)Cl)C1C(=O)OC(C#N)c1cccc(Oc2ccccc2)c1` (configuration not stated) here?
Answer: 4.96 µM (active)

Question: For `CS(=O)(=O)c1ccc(C(=O)C2C(=O)CCCC2=O)c([N+](=O)[O-])c1`, which AC50 is on record?
Answer: 1.59 µM (active)

biological target: human Matrix Metalloproteinase-9 (MMP9), MMP9 (gene 4318) (UniProt P14780); assay: NVS_ENZ_hMMP9: NovaScreen (NVS) Enzymatic Assay for human Matrix Metalloproteinase-9 (MMP9) (AID 2283190);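 further: cell-free recombinant MMP9 protease activity read by fluorescent substrate signal; active means inhibition seen as loss of fluorescence signal versus DMSO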
Summary of the method: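 Inhibition was scored as loss of fluorescence signal against DMSO controls. The recombinant protease was exposed to chemicals for 1 hour before reading; initial testing used 25 uM in duplicate.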

Sequence of human Matrix Metalloproteinase-9 (MMP9), MMP9 (gene 4318) (P14780 whole entry, looked up): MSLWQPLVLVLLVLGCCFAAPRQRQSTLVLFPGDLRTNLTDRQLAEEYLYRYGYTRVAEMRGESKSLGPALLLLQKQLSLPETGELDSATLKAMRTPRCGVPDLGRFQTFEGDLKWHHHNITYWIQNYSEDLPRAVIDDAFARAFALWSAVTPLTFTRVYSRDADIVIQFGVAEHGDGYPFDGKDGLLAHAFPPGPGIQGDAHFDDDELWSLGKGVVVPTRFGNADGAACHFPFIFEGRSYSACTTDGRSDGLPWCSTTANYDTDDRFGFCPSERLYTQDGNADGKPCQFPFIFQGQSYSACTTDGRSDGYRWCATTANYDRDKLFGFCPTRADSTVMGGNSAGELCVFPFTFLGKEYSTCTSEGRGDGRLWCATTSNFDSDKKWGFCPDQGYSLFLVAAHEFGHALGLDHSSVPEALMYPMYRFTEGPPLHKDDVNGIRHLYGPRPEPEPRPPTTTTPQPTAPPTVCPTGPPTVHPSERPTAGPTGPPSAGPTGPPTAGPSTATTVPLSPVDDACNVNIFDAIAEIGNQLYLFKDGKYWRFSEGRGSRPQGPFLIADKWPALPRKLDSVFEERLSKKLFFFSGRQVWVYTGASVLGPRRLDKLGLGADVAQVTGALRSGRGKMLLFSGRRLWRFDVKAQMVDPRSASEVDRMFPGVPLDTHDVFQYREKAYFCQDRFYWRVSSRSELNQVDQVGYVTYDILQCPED

Question: Which outcome does the source give for `COC(=O)NC(=S)Nc1ccccc1NC(=S)NC(=O)OC` here?
Answer: inactive

Question: For `CCN(CC)C(=O)C(C)Oc1cccc2ccccc12` (configuration not stated), which outcome is on record?
Answer: inactive

Question: For `CC1(C)C(C=C(Cl)Cl)C1C(=O)OC(C#N)c1cccc(Oc2ccccc2)c1` (configuration not stated), which AC50 is on record?
Answer: 13.4 µM (active)

Question: `CCN(CC)c1nc(C)cc(OP(=S)(OC)OC)n1` was tested. Which outcome did it give?
Answer: inactive

Question: How did the outcome turn out when `COP(=S)(OC)SCn1nnc2ccccc2c1=O` was run?
Answer: inactive

biological target: human Phosphodiesterase 4A1 (PDE4A1), PDE4A (gene 5141) (UniProt P27815); assay: NVS_ENZ_hPDE4A1: NovaScreen (NVS) Enzymatic Assay for human Phosphodiesterase 4A1 (PDE4A1) (AID 2283191)
Summary of the method: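 Cell-free recombinant human PDE4A1 with fluorescent substrate; product separated by electrophoretic mobility shift, 1 h. Screened at 25 uM, then up to 50 uM in concentration-response; loss of signal fitted against DMSO.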

Sequence of human Phosphodiesterase 4A1 (PDE4A1), PDE4A (gene 5141) (P27815 whole entry, looked up): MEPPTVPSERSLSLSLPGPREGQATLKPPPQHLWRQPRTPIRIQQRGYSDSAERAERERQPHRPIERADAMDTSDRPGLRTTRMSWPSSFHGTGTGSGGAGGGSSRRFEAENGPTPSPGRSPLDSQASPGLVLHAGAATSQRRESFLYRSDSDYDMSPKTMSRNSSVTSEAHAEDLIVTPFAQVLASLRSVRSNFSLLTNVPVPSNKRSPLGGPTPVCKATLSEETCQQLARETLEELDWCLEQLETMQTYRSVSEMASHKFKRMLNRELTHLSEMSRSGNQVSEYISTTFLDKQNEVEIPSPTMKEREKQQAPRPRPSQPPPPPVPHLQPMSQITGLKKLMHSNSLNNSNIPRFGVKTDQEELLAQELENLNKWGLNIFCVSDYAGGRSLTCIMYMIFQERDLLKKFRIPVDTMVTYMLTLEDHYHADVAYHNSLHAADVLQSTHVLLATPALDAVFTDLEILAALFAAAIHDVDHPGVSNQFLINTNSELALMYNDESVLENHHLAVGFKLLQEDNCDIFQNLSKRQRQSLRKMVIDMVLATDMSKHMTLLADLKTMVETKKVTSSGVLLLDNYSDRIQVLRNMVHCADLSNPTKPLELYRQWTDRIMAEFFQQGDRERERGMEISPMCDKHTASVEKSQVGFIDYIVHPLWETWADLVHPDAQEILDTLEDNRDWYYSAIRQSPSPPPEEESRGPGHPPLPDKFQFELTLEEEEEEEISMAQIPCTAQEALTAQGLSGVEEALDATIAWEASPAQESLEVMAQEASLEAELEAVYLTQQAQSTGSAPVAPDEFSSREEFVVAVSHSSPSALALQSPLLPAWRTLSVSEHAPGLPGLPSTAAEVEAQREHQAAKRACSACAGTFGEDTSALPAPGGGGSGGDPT

Question: How did the AC50 turn out when `CCNP(=S)(OC)O/C(C)=C/C(=O)OC(C)C` (configuration not stated) was run?
Answer: 19.5 µM (active)

Question: With `CC(C)Nc1nc(Cl)nc(NC(C)C)n1` as the compound, how does the AC50 read?
Answer: 1 µM (active)

Question: Which outcome does the source give for `COC(=O)NC(=S)Nc1ccccc1NC(=S)NC(=O)OC` here?
Answer: inactive

Question: Which AC50 does the source give for `CCOP(=O)(OCC)Oc1nc(Cl)c(Cl)cc1Cl` here?
Answer: 25 µM (active)

Question: `CCC(C)n1c(=O)[nH]c(C)c(Br)c1=O` (configuration not stated) was tested. Which AC50 did it give?
Answer: 25 µM (active)

Question: How did the outcome turn out when `COP(=S)(OC)Oc1ccc([N+](=O)[O-])c(C)c1` was run?
Answer: inactive

Question: How did the AC50 turn out when `CCN(CC)c1nc(C)cc(OP(=S)(OC)OC)n1` was run?
Answer: 25 µM (active)
